# From article PMC11062922 (Nature Chemical Biology, 2023)
# Legend:
# Set-up in all cases: species or system human, MV4-11 + K-562 + COLO205 + SK-N-BE2 + OVCAR-8
# Conditions in all cases: read-out: apparent Kd; compound concentrations:100 nM and 1000 nM (sheet 'Samples'); n = 1
# AURKA = test system: AURKA
# AURKB = test system: AURKB
# DDR1 = test system: DDR1
# DDR2 = test system: DDR2
# FLT3 = test system: FLT3
# FLT4 = test system: FLT4
# MET = test system: MET
# PLK4 = test system: PLK4
# RET = test system: RET
# TGFBR2 = test system: TGFBR2
# TNK1 = test system: TNK1
smiles,measurement,setting,value
CN1CCN(C(=O)c2ccc(NC(=O)Nc3ccc(N(C)c4ccnc(Nc5ccc(CS(C)(=O)=O)cc5)n4)cc3)cc2)CC1.Cl [GW830263A],potency estimated from few doses,AURKA,303 nM
same,potency estimated from few doses,AURKB,247 nM
same,potency estimated from few doses,DDR1,816 nM
same,potency estimated from few doses,DDR2,1150 nM
same,potency estimated from few doses,FLT3,108 nM
same,potency estimated from few doses,FLT4,566 nM
same,potency estimated from few doses,MET,2330 nM
same,potency estimated from few doses,PLK4,873 nM
same,potency estimated from few doses,RET,708 nM
same,potency estimated from few doses,TGFBR2,2130 nM
same,potency estimated from few doses,TNK1,357 nM
